Data as given in article PMC5540273 (PLoS ONE, 2017).

What was measured:
Details in all cases: concentration: 1 μM, replicates: in singlicate; n = 1
WNK1 = test system: WNK1
WNK2 = test system: WNK2
WNK3 = test system: WNK3
WNK4 = test system: WNK4
YANK1 = test system: T1, YANK1
T1 construct: gene STK32A

YANK2 = test system: T2, YANK2
T2 construct: gene STK32B

YANK3 = test system: T3, YANK3
T3 construct: gene STK32C

YES = test system: T4, YES
T4 construct: gene YES1

YSK1 = test system: T5, YSK1
T5 construct: gene STK25

YSK4 = test system: T6, YSK4
T6 construct: gene MAP3K19
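Note: KINOMEscan kinase panel screen.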

| SMILES | %Inh (WNK1) [%] | %Inh (WNK2) [%] | %Inh (WNK3) [%] | %Inh (WNK4) [%] | %Inh (YANK1) [%] | %Inh (YANK2) [%] | %Inh (YANK3) [%] | %Inh (YES) [%] | %Inh (YSK1) [%] | %Inh (YSK4) [%] |
| --- | --- | --- | --- | --- | --- | --- | --- | --- | --- | --- |
| Cn1cc(-c2ccc3c(c2)CCN3C(=O)Cc2cc(F)cc(C(F)(F)F)c2)c2c(N)ncnc21 [GSK2635225] | 8 | 10 | 30 | 13 | 19 | 0 | 0 | 13 | 22 | 88 |
| O=C1NC(=O)C(c2ccccc2Cl)=C1Nc1cccc(Cl)c1 [SB-342409] | 14 | 8 | 0 | 1 | 0 | 0 | 100 | 17 | 15 | 40 |
| CN(c1ccc(NC(=O)N2CCN(CCCN3CCOCC3)CC2)cc1)c1ccnc(Nc2ccc(CS(C)(=O)=O)cc2)n1.Cl [GW830899] | 0 | 0 | 0 | 0 | 0 | 0 | 0 | 4 | 0 | 81 |
| Cn1cc(-c2cnc(N)c3c(-c4ccc5c(c4)CCN5C(=O)Cc4ccccc4)csc23)cn1 [GSK2593074] | 0 | 0 | 0 | 0 | 0 | 0 | 0 | 55 | 6 | 43 |
| CN(c1ccc2c(c1)nc(NCc1ccccc1)n2C)c1ccnc(Nc2ccc(CS(C)(=O)=O)cc2)n1.Cl [GW811603] | 0 | 2 | 11 | 0 | 0 | 0 | 0 | 0 | 0 | 97.3 |
| Cc1cccc(Nc2nc(N[C@H]3CCCC[C@H]3N)ncc2C(N)=O)c1.Cl [GSK986310] | 9 | 30 | 32 | 0 | 50 | 46 | 51 | 44 | 54 | 82 |
| NCCC(NC(=O)c1cc(Br)c(-c2ccnc3[nH]ccc23)s1)c1ccccc1.O=C(O)C(F)(F)F.O=C(O)C(F)(F)F (centres unmarked) [GSK1307810] | 0 | 0 | 24 | 37 | 10 | 0 | 18 | 14 | 4 | 97.3 |
| COc1cccc(-c2nc(-c3ccccc3)[nH]c2-c2ccncc2)c1 [SB-610250] | 9 | 0 | 33 | 29 | 10 | 4 | 0 | 8 | 100 | 100 |
